In PubChem BioAssay (NCI):
About 83,000 compounds went through this panel and 20% of them were active in at least one assay; those are over-represented in the sample as a whole.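 Results are percent growth after 48 hours of single-concentration exposure. 100 means growth as in untreated cells, lower positive values show inhibition; negative values down to -100 show cell death.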 A number with no mark means an inactive call. Activity calls are given as the source filed them. Rule for the calls: active = growth percent below 10; inactive = the rest.

What was measured:
Test in all cases: NCI-60 one-dose screen, 48 h (100 = growth as untreated, 0 = no growth, -100 = all killed)
Details in all cases: 10 µM unless noted
RPMI-8226 leukemia = tested on: RPMI-8226 leukemia
OVCAR-8 ovarian = tested on: OVCAR-8 ovarian
OVCAR-5 ovarian = tested on: OVCAR-5 ovarian
OVCAR-4 ovarian = tested on: OVCAR-4 ovarian
SK-OV-3 ovarian = tested on: SK-OV-3 ovarian
IGROV1 ovarian = tested on: IGROV1 ovarian
OVCAR-3 ovarian = tested on: OVCAR-3 ovarian
HS 578T breast = tested on: HS 578T breast
NCI/ADR-RES ovarian = tested on: NCI/ADR-RES ovarian

Structure (SMILES)	growth (RPMI-8226 leukemia)	growth (OVCAR-8 ovarian)	growth (OVCAR-5 ovarian)	growth (OVCAR-4 ovarian)	growth (SK-OV-3 ovarian)	growth (IGROV1 ovarian)	growth (OVCAR-3 ovarian)	growth (HS 578T breast)	growth (NCI/ADR-RES ovarian)
COc1cc2nc3sc(C(=O)Nc4ccc(C(=O)OC(C)C)cc4)c(C(=O)Nc4ccc(Cl)cc4C)n3c(=O)c2cc1OC	52.7%	35.4%	70%	69.5%	91.4%	17%	77.2%	58.9%	62.3%
N=c1c(S(=O)(=O)c2ccccc2)cc2c(=O)n3ccccc3nc2n1CC1CCCO1 (stereo not drawn)	109%	116%	89.8%	99.9%	99.3%	102%	108%	104%	
COc1ccc2cc(-c3ccnc4c(N=Nc5ccc(Cl)cc5)c(N)nn34)ccc2c1	94.9%	93.9%	99.7%	116%	93.7%	102%	105%	92.9%	94.5%
Nc1nc(NC(=O)Nc2ccc(C(=O)O)cc2)nn1-c1ccc(S(N)(=O)=O)cc1	102%	86.8%	95.9%	103%	107%	94%	95.7%	88.1%	103%
CC/C=C\CCC/C=C1/C(=O)C=C[C@@H]1C/C=C\CCCC(=O)OC	1.41% (active)	14.2%	73.5%	76.6%	119%	84.2%	26.7%	37.2%	25.9%
CN(C)CCCC1(c2ccc(F)cc2)OCc2cc(-c3cc4ccccc4s3)ccc21 (stereo not drawn)	-3.17% (active)	7.22% (active)	55.8%	16.8%	68%	-28% (active)	-29.1% (active)	27.2%	23.7%
COc1cccc(CNc2c3ccccc3nc3ccccc23)c1	16.7%	31.9%	45.9%	43.6%	54.7%	28.3%	54.8%	55.6%	37.5%
Cc1ccc(C(=O)Nc2cccc(C#Cc3cccc4[nH]nc(N)c34)c2)cc1C(F)(F)F	66.9%	72.1%	59.9%	66.6%	84.3%	17.9%	82.7%	47.4%	
CN(C)c1ccc(-c2ccc3c(c2)c(-c2ccccc2)nc(=O)n3C)cn1	2.69% (active)	54%	53.2%	74.6%	38.6%	49.1%	13.1%	41.2%	27.2%
O=C(Nc1cnc(Nc2ccc(N3CCOCC3)nc2)nc1Oc1ccc(C(F)(F)F)cc1)c1ccncc1	100%	86.6%	92.9%	80.3%	101%	94%	85%	81.6%	86%
Fc1cccc(-c2ccc3c(c2)C2(CCNCC2)CN3)c1	95.7%	108%	103%	92%	112%	97.4%	102%	105%	95.5%
Cc1c2ccncc2c(C)c2c1c1cc(CO)ccc1n2C	-17.1% (active)	6.79% (active)	-15.8% (active)	-3.73% (active)	-2.65% (active)	-8.24% (active)	-24.2% (active)	24.3%	4.56% (active)
CO[C@H](C(=O)[C@@H](O)[C@@H](C)O)[C@@H]1Cc2cc3cc(O[C@H]4C[C@@H](O[C@H]5C[C@@H](O)[C@H](O)C(C)O5)[C@H](O)C(C)(O)O4)cc(O)c3c(O)c2C(=O)[C@H]1O[C@H]1C[C@@H](O[C@H]2C[C@@H](O[C@H]3C[C@@H](OC)[C@H](O)C(C)O3)[C@@H](O)C(C)O2)[C@H](O)C(C)O1 (stereo partly drawn)	26.7%	24.3%		42.2%	17.3%	32.6%	21.7%	26.4%	102%
O=C(CI)NC(=O)NC(=O)NCc1ccccc1	29.4%	56.3%	44.3%	30.3%	104%	21.1%	-55.9% (active)	102%	71%
COC(=O)c1cc(Br)ccc1O	94.5%	103%	100%	110%	108%	110%	117%	117%	107%
CC(=O)c1sc2sc(C(C)=O)c(C)c2c1C	66.7%		93.2%	108%	81.2%	101%	110%	92%	95.6%
O=C(CN1CCCCCC1)Nc1nc2ccc(NCc3ccc(Cl)cc3)cc2s1	79.3%	95.3%	98.6%	96.3%	107%	98.4%	104%	98%	106%
COc1ccc(-c2nc(-c3cn(C)c4ncccc34)cs2)cc1	-28.1% [100 µM] (active)	11.5% [100 µM]	28% [100 µM]	1.57% [100 µM] (active)	-3.58% [100 µM] (active)	17.9% [100 µM]	17.9% [100 µM]	38.8% [100 µM]	3.69% [100 µM] (active)
